Reference: PubChem BioAssay AID1159580 (chemical genetic matrix, 2015)
Several values for one entry are separate records, joined by “and”; a condition that tells them apart may be missing. Equal values may be shown once. In all, about 5,500 compounds went through this assay and about 2,000 (36%) were called active. Roughly 18% stayed inconclusive and do not appear here. No stated cut-off is given here; in the data, active means normalized growth mostly below about 0.91 (no sharp cut-off); inconclusive means no clear call, values can overlap the other calls; inactive means mostly above about 0.92. The list shows a part of the results.

Assay: chemical genetic growth profiling, strain panel (AID 1159580);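 further: tested at 20 µM; growth read once vehicle control cultures reached saturation at 30 °C; 1 = growth at the plate median or of vehicle wells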
Conditions: S. cerevisiae deletion strains, growth OD

Measured: normalized growth

COc1cc2c3cc1Oc1cc(ccc1O)C[C@@H]1c4c(cc(OC)c(O)c4Oc4ccc(cc4)C[C@@H]3N(C)CC2)CC[N+]1(C)C
inactive: locus YAL021C, strain ccr4, stronger effect = lower value 1 | locus YAL026C, strain drs2, stronger effect = lower value 0.976 | locus YAL030W, strain snc1, stronger effect = lower value 1.01 | locus YBL061C, strain skt5, stronger effect = lower value 1 | locus YBR009C, strain hhf1, stronger effect = lower value 0.943 | locus YBR021W, strain FUR4, stronger effect = lower value 0.998 | locus YBR023C, strain chs3, stronger effect = lower value 0.997 | locus YBR171W, strain sec66, stronger effect = lower value 1.01 | locus YBR229C, strain ROT2, stronger effect = lower value 1 | locus YBR231C, strain swc5, stronger effect = lower value 1.02 | locus YBR279W, strain paf1, stronger effect = lower value 0.991 | locus YCL011C, strain gbp2, stronger effect = lower value 0.954 | locus YCL016C, strain dcc1, stronger effect = lower value 0.939 | locus YCL029C, strain bik1, stronger effect = lower value 0.999 | locus YCL069W, strain vba3, stronger effect = lower value 0.998 | locus YCR088W, strain abp1, stronger effect = lower value 0.997 | locus YDL005C, strain med2, stronger effect = lower value 1 | locus YDL035C, strain GPR1, stronger effect = lower value 1 | locus YDL040C, strain nat1, stronger effect = lower value 1.01 | locus YDL074C, strain BRE1, stronger effect = lower value 1.02 | locus YDL101C, strain DUN1, stronger effect = lower value 1.02 | locus YDL185W, strain tfp1, stronger effect = lower value 1.01 | locus YDL192W, strain arf1, stronger effect = lower value 0.998 | locus YDR001C, strain nth1, stronger effect = lower value 0.972 | locus YDR069C, strain doa4, stronger effect = lower value 1.02 | locus YDR101C, strain arx1, stronger effect = lower value 1 | locus YDR137W, strain rgp1, stronger effect = lower value 1 | locus YDR159W, strain sac3, stronger effect = lower value 0.927 | locus YDR162C, strain NBP2, stronger effect = lower value 1.03 | locus YDR195W, strain ref2 1.01 | locus YDR297W, strain sur2, stronger effect = lower value 1 | locus YDR318W, strain mcm21, stronger effect = lower value 0.994 | locus YDR334W, strain swr1, stronger effect = lower value 0.979 | locus YDR335W, strain msn5, stronger effect = lower value 0.995 | locus YDR388W, stronger effect = lower value 1 | locus YDR392W, strain spt3, stronger effect = lower value 0.769 | locus YDR502C, strain sam2, stronger effect = lower value 1 | locus YEL003W, strain gim4, stronger effect = lower value 1 | locus YEL037C, strain rad23, stronger effect = lower value 0.999 | locus YEL061C, strain CIN8 (second series), stronger effect = lower value 0.967 | locus YEL061C, strain CIN8, stronger effect = lower value 1.01 | locus YER015W, strain faa2, stronger effect = lower value 0.996 | locus YER016W, strain bim1, stronger effect = lower value 0.988 | locus YER110C, stronger effect = lower value 1.01 | locus YER111C, strain swi4, stronger effect = lower value 0.994 | locus YER155C, strain BEM2 (second series), stronger effect = lower value 1.05 | locus YER155C, strain BEM2, stronger effect = lower value 1.02 | locus YER167W, strain BCK2, stronger effect = lower value 1.01 | locus YFR010W, strain ubp6, stronger effect = lower value 0.989 | locus YGL078C, strain dbp3, stronger effect = lower value 0.993 | locus YGL086W, strain mad1, stronger effect = lower value 1.03 | locus YGL167C, strain pmr1, stronger effect = lower value 1 | locus YGL173C, strain kem1, stronger effect = lower value 1 | locus YGL227W, strain vid30, stronger effect = lower value 0.981 | locus YGL240W, strain doc1, stronger effect = lower value 1.02 | locus YGL248W, strain PDE1, stronger effect = lower value 1.02 | locus YGL253W, strain hxk2, stronger effect = lower value 0.978 | locus YGR135W, strain pre9, stronger effect = lower value 0.989 | locus YGR252W, strain gcn5, stronger effect = lower value 0.947 | locus YHR013C, strain ard1, stronger effect = lower value 0.943 | locus YHR027C, strain rpn1, stronger effect = lower value 0.988 | locus YHR030C, strain SLT2, stronger effect = lower value 1 and 0.98 | locus YHR079C, strain IRE1 (second series), stronger effect = lower value 1.01 | locus YHR079C, strain IRE1, stronger effect = lower value 0.981 | locus YHR094C, strain hxt1, stronger effect = lower value 0.996 | locus YHR129C, strain ARP1, stronger effect = lower value 1.02 | locus YHR142W, strain chs7, stronger effect = lower value 1 | locus YHR200W, strain rpn10, stronger effect = lower value 0.993 | locus YIL066C, strain RNR3, stronger effect = lower value 1.01 | locus YIL073C, strain SPO22, stronger effect = lower value 1.07 | locus YIL125W, strain kgd1, stronger effect = lower value 1.01 | locus YIR030C, strain dcg1, stronger effect = lower value 0.997 | locus YJL092W, strain hpr5, stronger effect = lower value 0.988 | locus YJL095W, strain BCK1 (second series), stronger effect = lower value 1 | locus YJL095W, strain BCK1, stronger effect = lower value 1.06 and 0.983 | locus YJL115W, strain asf1, stronger effect = lower value 0.983 | locus YJL129C, strain trk1, stronger effect = lower value 1 | locus YJL134W, strain LCB3, stronger effect = lower value 1.01 | locus YJL154C, strain vps35, stronger effect = lower value 0.992 | locus YJL164C, strain tpk1, stronger effect = lower value 0.957 | locus YJL166W, strain qcr8, stronger effect = lower value 1.04 | locus YJL168C, strain set2, stronger effect = lower value 1.01 | locus YJL187C, strain SWE1 (second series), stronger effect = lower value 1.04 | locus YJL187C, strain SWE1, stronger effect = lower value 1.01 | locus YJR043C, strain POL32, stronger effect = lower value 0.991 | locus YJR066W, strain TOR1, stronger effect = lower value 0.969 | locus YJR075W, strain HOC1, stronger effect = lower value 1.03
